Assay results as given in PubChem BioAssay AID1159580 (chemical genetic matrix, 2015).
In all, about 5,500 compounds went through this assay and about 2,000 (36%) were called active. About 18% were inconclusive and are not listed. Rule as the data show it: active = normalized growth mostly below about 0.91 (no sharp cut-off); inconclusive = no clear call, values can overlap the other calls; inactive = mostly above about 0.92. The list shows a part of the results.

Assay: chemical genetic growth profiling, strain panel (AID 1159580);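 also: tested at 20 µM; growth read once vehicle control cultures reached saturation at 30 °C; 1 = growth at the plate median or of vehicle wells; lower values mean less growth of the strain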
Settings: growth OD

Measured: normalized growth

CNC(=O)Oc1cccc2c1OC(C)(C)O2
inactive: S. cerevisiae deletion strains, locus YJR043C, strain POL32, stronger effect = lower value 1.01 | S. cerevisiae deletion strains, locus YJR075W, strain HOC1, stronger effect = lower value 1.01 | S. cerevisiae deletion strains, locus YKL009W, strain mrt4, stronger effect = lower value 1.02 | S. cerevisiae deletion strains, locus YKL068W, stronger effect = lower value 1 | S. cerevisiae deletion strains, locus YKL085W, strain MDH1 (second series), stronger effect = lower value 1 | S. cerevisiae deletion strains, locus YKL085W, strain MDH1, stronger effect = lower value 1 | S. cerevisiae deletion strains, locus YKL160W, strain elf1, stronger effect = lower value 0.994 | S. cerevisiae deletion strains, locus YKL190W, strain CNB1, stronger effect = lower value 1.02 | S. cerevisiae deletion strains, locus YKR001C, strain vps1, stronger effect = lower value 1.01 | S. cerevisiae deletion strains, locus YKR026C, strain gcn3, stronger effect = lower value 1 | S. cerevisiae deletion strains, locus YKR091W, strain srl3, stronger effect = lower value 1 | S. cerevisiae deletion strains, locus YLL001W, strain dnm1, stronger effect = lower value 0.992 | S. cerevisiae deletion strains, locus YLL026W, stronger effect = lower value 0.998 | S. cerevisiae deletion strains, locus YLL041C, strain sdh2, stronger effect = lower value 0.999 | S. cerevisiae deletion strains, locus YLR027C, strain aat2, stronger effect = lower value 0.99 | S. cerevisiae deletion strains, locus YLR039C, strain RIC1, stronger effect = lower value 1.1 | S. cerevisiae deletion strains, locus YLR058C, strain SHM2, stronger effect = lower value 1.02 | S. cerevisiae deletion strains, locus YLR102C, strain apc9, stronger effect = lower value 0.991 | S. cerevisiae deletion strains, locus YLR221C, strain rsa3, stronger effect = lower value 1 | S. cerevisiae deletion strains, locus YLR258W, strain gsy2, stronger effect = lower value 1 | S. cerevisiae deletion strains, locus YLR262C, strain YPT6 (second series), stronger effect = lower value 1.03 | S. cerevisiae deletion strains, locus YLR262C, strain YPT6, stronger effect = lower value 1.14 | S. cerevisiae deletion strains, locus YLR268W, strain sec22, stronger effect = lower value 0.998 | S. cerevisiae deletion strains, locus YLR320W, strain mms22, stronger effect = lower value 0.986 | S. cerevisiae deletion strains, locus YLR330W, strain CHS5, stronger effect = lower value 1.02 | S. cerevisiae deletion strains, locus YLR342W, strain FKS1 (second series), stronger effect = lower value 0.991 | S. cerevisiae deletion strains, locus YLR342W, strain FKS1, stronger effect = lower value 0.997 | S. cerevisiae deletion strains, locus YLR357W, strain rsc2, stronger effect = lower value 1.05 | S. cerevisiae deletion strains, locus YLR370C, strain arc18, stronger effect = lower value 1.01 | S. cerevisiae deletion strains, locus YLR371W, strain rom2, stronger effect = lower value 0.989 | S. cerevisiae deletion strains, locus YLR384C, strain iki3, stronger effect = lower value 1.01 | S. cerevisiae deletion strains, locus YLR418C, strain cdc73, stronger effect = lower value 0.9 | S. cerevisiae deletion strains, locus YML016C, strain PPZ1, stronger effect = lower value 1.02 | S. cerevisiae deletion strains, locus YML032C, strain rad52, stronger effect = lower value 0.992 | S. cerevisiae deletion strains, locus YML120C, strain ndi1, stronger effect = lower value 1.01 | S. cerevisiae deletion strains, locus YML124C, strain tub3, stronger effect = lower value 0.998 | S. cerevisiae deletion strains, locus YMR058W, strain fet3, stronger effect = lower value 0.999 | S. cerevisiae deletion strains, locus YMR078C, strain ctf18, stronger effect = lower value 0.99 | S. cerevisiae deletion strains, locus YMR125W, strain sto1, stronger effect = lower value 1 | S. cerevisiae deletion strains, locus YMR129W, stronger effect = lower value 0.996 | S. cerevisiae deletion strains, locus YMR205C, strain PFK2, stronger effect = lower value 0.976 | S. cerevisiae deletion strains, locus YMR223W, strain ubp8, stronger effect = lower value 0.985 | S. cerevisiae deletion strains, locus YMR231W, strain pep5, stronger effect = lower value 0.995 | S. cerevisiae deletion strains, locus YMR263W, strain SAP30, stronger effect = lower value 1.02 | S. cerevisiae deletion strains, locus YMR307W, strain GAS1, stronger effect = lower value 1.05 | S. cerevisiae deletion strains, locus YNL067W, strain RPL9B, stronger effect = lower value 1.02 | S. cerevisiae deletion strains, locus YNL071W, strain lat1, stronger effect = lower value 1 | S. cerevisiae deletion strains, locus YNL128W, strain TEP1, stronger effect = lower value 1.03 | S. cerevisiae deletion strains, locus YNL153C, strain GIM3, stronger effect = lower value 1.01 | S. cerevisiae deletion strains, locus YNL209W, strain ssb2, stronger effect = lower value 0.996 | S. cerevisiae deletion strains, locus YNL233W, strain BNI4, stronger effect = lower value 1.02 | S. cerevisiae deletion strains, locus YNL248C, strain rpa49, stronger effect = lower value 0.991 | S. cerevisiae deletion strains, locus YNL250W, strain rad50, stronger effect = lower value 0.997 | S. cerevisiae deletion strains, locus YNL271C, strain bni1, stronger effect = lower value 1 | S. cerevisiae deletion strains, locus YNL298W, strain CLA4, stronger effect = lower value 0.998 | S. cerevisiae deletion strains, locus YNL307C, strain MCK1, stronger effect = lower value 0.984 | S. cerevisiae deletion strains, locus YNL322C, strain KRE1 (second series), stronger effect = lower value 0.999 | S. cerevisiae deletion strains, locus YNL322C, strain KRE1, stronger effect = lower value 1.02 | S. cerevisiae deletion strains, locus YNR049C, strain mso1, stronger effect = lower value 1 | S. cerevisiae deletion strains, locus YNR052C, strain pop2, stronger effect = lower value 0.996 | S. cerevisiae deletion strains, locus YOL006C, strain TOP1, stronger effect = lower value 1.02 | S. cerevisiae deletion strains, locus YOL012C, strain htz1 1.24 | S. cerevisiae deletion strains, locus YOL147C, strain pex11, stronger effect = lower value 0.993 | S. cerevisiae deletion strains, locus YOR001W, strain rrp6, stronger effect = lower value 0.981 | S. cerevisiae deletion strains, locus YOR061W, strain CKA2, stronger effect = lower value 1.02 | S. cerevisiae deletion strains, locus YOR069W, strain VPS5, stronger effect = lower value 1.01 | S. cerevisiae deletion strains, locus YOR070C, strain gyp1, stronger effect = lower value 0.991 | S. cerevisiae deletion strains, locus YOR080W, strain dia2, stronger effect = lower value 1 | S. cerevisiae deletion strains, locus YOR083W, strain WHI5, stronger effect = lower value 1 | S. cerevisiae deletion strains, locus YOR106W, strain vam3, stronger effect = lower value 0.987 | S. cerevisiae deletion strains, locus YOR136W, strain idh2, stronger effect = lower value 0.983 | S. cerevisiae deletion strains, locus YOR144C, strain elg1, stronger effect = lower value 0.999 | S. cerevisiae deletion strains, locus YOR184W, strain ser1, stronger effect = lower value 1.01 | S. cerevisiae deletion strains, locus YOR265W, strain rbl2, stronger effect = lower value 1.01 | S. cerevisiae deletion strains, locus YOR270C, strain vph1, stronger effect = lower value 0.953 | S. cerevisiae deletion strains, locus YOR290C, strain snf2, stronger effect = lower value 0.959 | S. cerevisiae deletion strains, locus YOR316C, strain cot1, stronger effect = lower value 0.995 | S. cerevisiae deletion strains, locus YPL051W, strain arl3, stronger effect = lower value 0.997 | S. cerevisiae deletion strains, locus YPL055C, strain LGE1, stronger effect = lower value 1.03 | S. cerevisiae deletion strains, locus YPL078C, strain atp4, stronger effect = lower value 0.988 | S. cerevisiae deletion strains, locus YPL106C, strain sse1, stronger effect = lower value 1.08 | S. cerevisiae deletion strains, locus YPL240C, strain hsp82, stronger effect = lower value 1 | S. cerevisiae deletion strains, locus YPL241C, strain CIN2, stronger effect = lower value 1.02 | S. cerevisiae deletion strains, locus YPR119W, strain clb2, stronger effect = lower value 0.993 | S. cerevisiae deletion strains, locus YPR141C, strain kar3, stronger effect = lower value 0.993 | S. cerevisiae deletion strains, locus YPR163C, strain tif3, stronger effect = lower value 0.988 | S. cerevisiae deletion strains, locus YPR167C, strain met16, stronger effect = lower value 0.993 | S. cerevisiae deletion strains, strain wtn01, stronger effect = lower value 0.99 | S. cerevisiae strains, strain wild type, stronger effect = lower value 1.01
